SW480 rerep = induces DNA re-replication in SW480 colon adenocarcinoma cells; Potency, µM (doses to about 46.1 µM), for the others: top-dose re-replication activation, hits mostly activators; SW480 DNA re-replication, Hoechst DNA content imaging, 48 h; AID 624297; actives 1.8% (n = 340,000); also: potency is read from the fitted curve at half-maximal effect; % of control where 0% means no effect; nearly all actives have a fitted effect of over 55% in size
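Image-based DNA-content assay: after two days of treatment, nuclei were labelled with the DNA dye Hoechst and imaged, and hits were compounds raising the count of nuclei showing high fluorescence intensity.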
VP16 counter = Gal4-VP16 reporter inhibition counter-screen; Drosophila S2 Gal4-VP16 UAS-luciferase, luminescence, 20 h; Potency, µM (titrated, usually from 53.6 µM), without a hit: at the top dose activity, negative = inhibition, actives largely listed as inhibitors; actives 3.5% (n = 310,000); AID 2546;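 also: Gal4-VP16 expression switched on by copper sulfate through the metallothionein promoter; potency is read from the fitted curve at half-maximal effect; % is scaled to controls: 0 for no effect and ±100 for the full control effect; nearly all actives have a fitted effect of over 50% in size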
IL1B secr inh = blocks inflammasome-driven IL-1 beta release | actives 4.7% (n = 360,000) | activity change, % at 57.5 µM | THP-1 LPS/ATP IL-1B secretion, AlphaLISA, 16 h; hits give low values | AID 743279; in the data active = activity change below about -50%; inconclusive = mostly about -30% to -49%; also: % is scaled to controls: 0 for no effect and ±100 for the full control effect
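Secreted IL-1B measured by AlphaLISA bead assay after 16 h compound exposure of THP-1 cells; compounds (final up to 57.5 uM) added 1 h before LPS (250 ng/mL) and ATP (1.25 mM) stimulation; lower signal means less secretion.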
RORgamma inh = ROR gamma (mouse) transcription inhibition; P51450; Drosophila S2 Gal4-RORgamma UAS-luciferase reporter, 20 h; Potency, µM (series often up to 53.6 µM), for inactives: at the highest dose activity change, negative = inhibition, actives largely listed as inhibitors; actives 5.4% (n = 310,000); AID 2551; also: potency is read from the fitted curve at half-maximal effect; % is scaled to controls: 0 for no effect and ±100 for the full control effect; nearly all actives have a fitted effect of over 60% in size
Target sequence (P51450 whole entry, looked up, the tested form may be a part): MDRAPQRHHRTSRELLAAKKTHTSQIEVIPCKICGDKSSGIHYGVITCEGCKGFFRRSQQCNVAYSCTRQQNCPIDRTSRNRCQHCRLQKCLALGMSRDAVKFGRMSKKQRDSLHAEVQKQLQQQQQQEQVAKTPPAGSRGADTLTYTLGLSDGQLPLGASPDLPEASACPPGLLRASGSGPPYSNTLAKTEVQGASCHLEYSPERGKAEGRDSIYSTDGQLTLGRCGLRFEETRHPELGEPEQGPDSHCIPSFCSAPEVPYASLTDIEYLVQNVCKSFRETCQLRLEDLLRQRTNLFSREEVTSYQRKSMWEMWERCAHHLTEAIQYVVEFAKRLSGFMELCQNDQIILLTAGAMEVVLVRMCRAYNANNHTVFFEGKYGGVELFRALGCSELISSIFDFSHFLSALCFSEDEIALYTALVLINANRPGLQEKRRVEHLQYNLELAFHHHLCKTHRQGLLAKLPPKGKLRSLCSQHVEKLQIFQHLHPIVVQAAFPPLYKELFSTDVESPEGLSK
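Drosophila S2 cells stably expressing Gal4-DBD/mouse RORγ fusion under metallothionein promoter plus UAS-luciferase; compound 1 h, then 700 uM CuSO4 induction for 20 h at ambient temperature; inhibition read as reduced luminescence.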
MCF10A rereplic = inducers of DNA re-replication in MCF 10A breast cells. MCF 10A DNA re-replication, Hoechst nuclear intensity, 48 h. Potency, µM (doses to about 46.1 µM), inactives show at the highest dose activity, positive = re-replication, actives largely listed as activators. actives 2.9% (n = 350,000). AID 624296; also: potency is read from the fitted curve at half-maximal effect; % of control where 0% means no effect; nearly all actives have a fitted effect of over 50% in size
An asterisk follows results filed as active; i = inactive; ? = inconclusive; / = not tested or not shown; [ ] = another dose, or the depositor's remark. A selection: hits, their analogues and other compounds. The true share with any hit is near 11%. Unless noted, calls follow the shape of the dose curve; as a rule, active = well fitted curve in the direction sought with a large enough effect; inconclusive = small, poorly fitted or top-dose-only effect, or another doubt; inactive = no such curve, though single readings can be large; an effect the other way counts as inactive or inconclusive.

SMILES | SW480 rerep | VP16 counter | IL1B secr inh | RORgamma inh | MCF10A rereplic
c1ccc(-c2nnc(NC3=NCCC3)o2)cc1 | -12% | 0%[10 µM] | 28 | 7.1µM* | -1%
Cc1nn(C(C)C(=O)N2CCCC2)c(=O)c2nn(-c3ccccc3)c(C)c12 (stereo unspecified) | -22% | 4% | 0 | -17% | 13%
O=C(O)CN1C(=O)/C(=C\c2cccc(OCc3ccc(Cl)cc3Cl)c2)SC1=S | 15%[1.84 µM] | -3% | -16 | 42% | ?
Cc1cccc(-c2cccc(NC(=O)C3CCCN(C(=O)c4csc(C)n4)C3)c2)c1 (stereo unspecified) | ? | -2% | ? | ? | ?
CCOC(=O)c1c(NC(=S)Nc2ccccc2)sc(C)c1C | -1% | ? | 0 | 3.5µM* | -2%
Cc1[nH]n(C(N)=S)c(=O)c1N=Nc1ccc([N+](=O)[O-])cc1Cl | 1% | 3.5µM* | 21 | 0.71µM* | ?
O=C(c1cnc2nc3ccccc3n2c1)c1cc(F)ccc1O | 3% | -9% | 5 | 31% | ?
Cn1ccnc1SCC(=O)Nc1cccc2ccccc12 | -6% | 7% | 6 | -1% | 3%
Cn1c(C(=O)NC2CC2)cc2c(=O)n(C)c3ccccc3c21 | -8% | 10% | -63* | 23% | -2%
CN1CCN(C(=S)c2cn(Cc3ccccc3)c3ccccc23)CC1 | -1% | -1% | 23 | ? | ?
CCN(CC)CCCn1c2c(c(SCC(=O)Nc3cccc(C(C)=O)c3)nc1=O)CCC2 | 2% | / | -10 | / | 0%
Cn1c(=O)c(-c2cccs2)nc2cnc(N3CCOCC3)nc21 | / | -7% | / | 1% | /
O=c1c(-c2ccc(F)cc2)nc2cnc(N3CCNCC3)nc2n1-c1ccccc1 | / | -13% | / | -40% | /
CCOc1ccc(S(=O)(=O)Nc2ccc(C(=O)NCCCN3CCOCC3)cc2)cc1 | ? | / | 11 | / | 2%
O=C(CO/N=C/c1ccc(Cl)cc1Cl)NNC(=O)c1ccc(Cl)cc1Cl | -17% | ? | 0 | 0.089µM* | 5%
N#CCCn1cc(C(=O)O)c(-c2ccc3ccccc3c2)n1 | -1% | -9% | 1 | 5% | -10%
Cc1cc(Cl)ccc1NC(=S)NCc1ccccc1Cl | -62% | 4µM* | -5 | 5µM* | 26%
CCOC(=O)c1c(-c2ccc(C)o2)csc1NC(=O)CN(C)CC(=O)Nc1ccc(C)cc1 | ? | ? | 30 | 13µM* | ?
O=NN(CCCl)C(=O)NCC1=C[N+](=O)CC=C1 | / | / | -1 | / | /
C=C1CCC(C2CC(=O)OC2=O)C(=O)CCC2C1CC2(C)C (stereo unspecified) | / | -8% | / | -1% | /
CC(C)N(C(=O)CSc1nnc(Cc2csc(Nc3ccccc3)n2)o1)C(C)C | ? | -1% | -70* | 0% | 12%
CC1(C)Cc2c(sc3c2c(=N)n(Cc2ccco2)c(=O)n3CC(=O)Nc2ccc(Cl)cc2)CO1 | -2% | -2% | -80* | 30% | 18%
N#Cc1c(-c2ccccc2)cc(-c2ccc(O)cc2)nc1N | ? | -10% | -2 | ? | 23µM*
COc1cc(/C=N/O)cc(Br)c1OCc1ccc(Cl)cc1 | ? | ? | ? | 5.6µM* | 18µM*
CC(=NC1CCCC1)c1c(C)[nH]n(-c2nc3ccccc3s2)c1=O | 1% | ? | -17 | 3.5µM* | 17%
SMILES | SW480 rerep | VP16 counter | IL1B secr inh | RORgamma inh | MCF10A rereplic
C#CCOCCOCCOCCNc1nc(N2CCN(C(=O)CCCCCCCCCCNC(=O)[C@H](CCCCN)n3cc(C)nn3)CC2)nc(N2CCN(C(=O)CCCCCCCCCCNC(=O)[C@@H]([C@H](C)O)n3cc(C)nn3)CC2)n1 | -2% | / | -60* | / | ?
Cc1cc(SCC(=O)N/N=C/c2ccc(O)c(O)c2O)c(C)cc1Br | -4% | ? | 23 | 2.8µM* | 4%
Cc1c(N2C(=O)/C(=C\c3ccccc3O)SC2=S)c(=O)n(-c2ccccc2)n1C | 18µM* | ? | ? | ? | ?
COC(=O)c1sc(N2C(=O)C(O)=C(C(=O)c3ccc(C)o3)C2c2cccs2)nc1C (stereo unspecified) | ? | 8% | 11 | 21% | 18µM*
CCn1ccnc1CN(C)Cc1cn(-c2ccc(C)cc2)nc1-c1cccc(C)c1 | ? | 10µM* | -249* | 1.6µM* | ?
CCCCCCN1C[C@H](n2cc(COC(=O)c3ccccc3)nn2)[C@@H](O)C[C@@H]1c1ccc(C)cc1 | / | / | 25 | / | /
Cc1ccc2c(c1)[C@H]1[C@H](CO2)[C@H](c2ccccc2)[C@]2(C)C(=O)N(Cc3ccc(F)cc3)CC(=O)N12 | 8% | / | ? | / | 22%

Screening results from PubChem.
